Compound activity from PubChem.
Most compounds without a hit are left out; they make up all but 8% or so of the library.
ELG1 DNA repair: ELG1-dependent DNA repair inhibition; AID 504467; HEK293T ELG1-luciferase reporter, luminescence, 16 h; DNA damage induced by 5-fluorouridine; Potency, µM (top dose mostly 46.1 µM), without a hit: at the highest dose activity change, negative = inhibition, hits mostly inhibitors; 330,000 compounds, 2.3% hits; note: potency is the fitted concentration of half-maximal effect; nearly all actives have a fitted effect of over 55% in size
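HEK293T cells expressing luciferase-tagged ELG1 (2,000/well) received 5-Fluorouridine plus compound or DMSO for 16 hr at 37 °C. Luciferase was read by ONE-Glo luminescence after 30 min at room temperature.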
RORg inh: blocks mouse ROR gamma transcriptional activity. Drosophila S2 Gal4-RORgamma UAS-luciferase reporter, 20 h. 310,000 compounds, 5.4% hits. P51450. Potency, µM (top dose mostly 53.6 µM), without a hit: top-dose activity change, negative = inhibition, hits mostly inhibitors; note: potency is the fitted concentration of half-maximal effect; nearly all actives have a fitted effect of over 60% in size
Target sequence (P51450 whole entry, looked up, the tested form may be a part): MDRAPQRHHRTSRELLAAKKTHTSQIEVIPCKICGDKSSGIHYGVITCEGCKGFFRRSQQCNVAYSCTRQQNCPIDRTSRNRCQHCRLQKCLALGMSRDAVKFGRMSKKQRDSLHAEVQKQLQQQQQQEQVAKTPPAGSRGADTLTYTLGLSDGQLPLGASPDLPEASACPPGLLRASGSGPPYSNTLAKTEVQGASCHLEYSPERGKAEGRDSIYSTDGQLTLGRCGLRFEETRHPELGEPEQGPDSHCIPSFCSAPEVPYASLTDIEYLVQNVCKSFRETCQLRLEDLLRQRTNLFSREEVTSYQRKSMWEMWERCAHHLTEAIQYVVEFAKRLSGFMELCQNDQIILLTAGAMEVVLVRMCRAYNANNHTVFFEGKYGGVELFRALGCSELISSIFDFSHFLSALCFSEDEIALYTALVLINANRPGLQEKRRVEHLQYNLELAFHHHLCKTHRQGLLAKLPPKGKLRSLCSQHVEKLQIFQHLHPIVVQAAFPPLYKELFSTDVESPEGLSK
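A Gal4/UAS one-hybrid system in insect cells: metallothionein-promoter Gal4–ROR gamma fusion plus Photinus luciferase reporter. Copper sulfate 700 uM final, 20 hr ambient incubation, luminescent detection after 10 min with reagent.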
FBPA coupling cs: counter-screen for Giardia aldolase inhibitors: coupling enzyme system; AID 2472; coupling enzyme system counterscreen, AmpLite Red fluorescence; 290,000 compounds, 0.67% hits; activity change, negative = inhibition, % at 58.2 µM, hits read low; in the data active = activity change below about -30%
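Fluorescence at 525 nm excitation and 598 nm emission measured inhibition of the coupled detection system without aldolase. Compounds (at 57.5 uM final) were preincubated 10 min at room temperature with coupling enzyme reagent before a 20 min substrate/AmpLite Red step.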
TSHR antag: blocks TSH signaling through the human TSH receptor. P16473. TSHR-expressing cells, TSH-stimulated cAMP HTRF, 2 h; active compounds read low. activity change, negative = inhibition, % at 11.5 µM. 330,000 compounds, 0.2% hits. AID 504810;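 active = activity change below a set negative limit, meaning inhibition stronger than a set level, cut at about -70% in these data; inconclusive = activity change between two set negative limits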
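Cell-based HTRF cAMP assay; TSHR cells + compound, TSH EC80 (4nM final), 2 h, 37 deg C. Lysis with anti-cAMP cryptate and cAMP-d2, 30 min RT, read 665/620 nm.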
Gal4-VP16 FLuc: inhibits Gal4-VP16 luciferase reporter, ROR gamma counter-screen | Drosophila S2 Gal4-VP16 UAS-luciferase, luminescence, 20 h | Potency, µM (highest dose often 53.6 µM), inactives show at the top dose activity, negative = inhibition, most hits filed as inhibitors | AID 2546 | 310,000 compounds, 3.5% hits;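 note: Gal4-VP16 expression switched on by copper sulfate through the metallothionein promoter; potency is the fitted concentration of half-maximal effect; nearly all actives have a fitted effect of over 50% in size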
An asterisk follows results filed as active; ? = inconclusive; . = no result given; [ ] = remark or other dose. Unless noted, calls come from the whole dose curve; as a rule, active = well fitted curve in the direction sought with a large enough effect; inconclusive = small, poorly fitted or top-dose-only effect, or another doubt; inactive = no such curve, though single readings can be large; an effect the other way counts as inactive or inconclusive. % is set by controls: 0 for no effect and ±100 for the full control effect.

SMILES | ELG1 DNA repair | RORg inh | FBPA coupling cs | TSHR antag | Gal4-VP16 FLuc
COc1cc(OC)cc(C(=O)NNC(=O)c2ccc(S(=O)(=O)N(C)c3ccccc3OC)cc2)c1 | 14.6µM* | ? | 2.3 | 30.1 | -9.0%
CCOc1ccccc1/C=C/c1cc(C(=O)O)c2ccccc2n1 | ? | -2.2% | 4.9 | -6.0 | 0.6%
S=c1[nH]nc(CCc2ccccc2)n1-c1ccccc1 | 16.3% | 5.62µM* | -0.7 | -8.3 | 11.2µM*
COc1ccc(CCNC(=O)c2c(-c3ccccc3Cl)noc2C)cc1 | ? | 10.4% | 0.4 | -8.7 | 10.7%
CC(C)CN(C(=O)Cn1c(Cl)nc2c1c(=O)n(C)c(=O)n2C)C1CCS(=O)(=O)C1 (stereo unspecified) | 14.9% | . | . | -6.6 | .
COc1ccc(NC(=O)c2oc3ccccc3c2NC(=O)c2ccc3c(c2)OCO3)cc1 | 9.2µM* | 41.3% | -6.1 | -1.6 | 19.9%
Fc1cccc2sc(Nc3nc4cc5c(cc4s3)OCCO5)nc12 | ? | 5.62µM* | 1.4 | -8.8 | 11.2µM*
C(=C\c1ccccc1)/CN1CCN(c2ncnc3c2oc2ccccc23)CC1 | ? | ? | -0.2 | -48.2 | 17.8µM*
O=C(N/N=C/c1ccccc1O)C(=O)N1CCCCCC1 | -0.7% | 12.6µM* | . | 0.0 | 12.6µM*
CN(C)CC1CCn2c(c(C3=C(c4cn(C)c5ccccc45)C(=O)NC3=O)c3ccccc32)C1 (stereo unspecified) | . | -26.1% | 1.3 | . | 6.2%
C/C(=N\Nc1nc(C(C)(C)C)cs1)c1ccccc1 | ? | . | -4.4 | -6.6 | .
COc1cc(CNc2ncc(-c3ccc(Br)cc3)n2C)cc(OC)c1O | ? | 5.6%[1.91 µM] | -4.6 | 6.3 | -4.6%
O=C(/C=C/c1ccco1)Nc1ccccc1C(=O)O | ? | ? | -12.5 | -9.8 | ?
CCC(C)c1ccccc1NC(=O)c1cccc(-n2cnnn2)c1 (stereo unspecified) | 5.3% | . | . | -14.2 | .
O=C(NCCCNC(=O)c1ccccn1)c1ccc(Cl)cc1 | 11.7% | 0.7% | 1.0 | -4.0 | -20.3%
COc1ccc(-c2nnc3n(CCc4ccccc4)c(=O)c4ccccc4n23)cc1OC | 6.51µM* | -38.2% | 0.4 | -0.4 | ?
O=C(COC(=O)c1cc(=O)[nH]c2ccccc12)NC(=O)c1ccccc1 | 3.9% | . | . | . | .
CC(=O)Nc1ccc(Nc2nc(C)c([N+](=O)[O-])c(Nc3ccccc3)n2)cc1 | 14.6µM* | ? | 3.2 | -19.2 | 12.6µM*
CC1=C2C(=COC(C)C2C)C(=O)C(C(=O)O)=C1O (stereo unspecified) | . | -31.8% | -35.5* | . | 0.7%
NC(=O)CC(NC(=O)c1ccccc1)c1ccc(N2CCC(Br)CC2)c([N+](=O)[O-])c1 (stereo unspecified) | ? | ? | -0.3 | -5.1 | 12.6µM*
CC1Cc2ccccc2N1C(=O)c1ccc(F)c(S(=O)(=O)N2CCOCC2)c1 (stereo unspecified) | ? | . | . | 0.8 | .
COc1ccc(Nc2nc(-c3ccccc3)nc3ccccc23)cc1 | 20.6µM* | 17.1% | 0.3 | ? | 2.3%
COc1ccc(CNC(=S)NC2CCCCC2)cc1 | 9.9% | 7.08µM* | 1.0 | -1.7 | 12.6µM*
O=S(=O)(NCc1ccncc1)c1ccc(Br)s1 | ? | -39.3% | 8.4 | -22.9 | 1.78µM*
O=c1[nH]nc(CNc2ccc(C(F)(F)F)cc2)c2ccccc12 | 14.3% | ? | 1.2 | -8.2 | 1.1%
SMILES | ELG1 DNA repair | RORg inh | FBPA coupling cs | TSHR antag | Gal4-VP16 FLuc
Cc1ccc(C(=O)Nc2ccc3ncccc3c2)cc1 | ? | 14.1µM* | -3.3 | 0.9 | 11.2µM*
OC[C@H]1NC[C@@H](O)[C@@H](O)[C@@H]1O | . | -0.9% | -3.3 | . | -23.4%
C[C@@]12CCC(=O)C=C1CC[C@@H]1[C@@H]2[C@H](O)C[C@]2(C)[C@@H]1CC[C@]2(O)C(=O)CO | . | -14.9%[16.9 µM] | 1.5 | . | -6.1%[17 µM]
O=C1NN=C(c2ccc(Br)cc2)CC1c1ccc(Cl)cc1 (stereo unspecified) | -3.8% | 28.7% | 2.7 | -14.1 | 0.2%
CCn1cc(C2=NCC(C)O2)c2ccccc21 (stereo unspecified) | -0.3% | 17.8µM* | -1.5 | -3.4 | ?
Cc1ccccc1Cn1c(Cc2ccccc2)nc2ccccc21 | -7.5% | 5.62µM* | 2.7 | 9.8 | ?
Nn1c(SCC(=O)Nc2nccs2)nnc1-c1cccnc1 | 12.3% | . | . | 11.8 | .
CN(C)C(=O)C1C2NC(=S)N(c3cccc(Cl)c3)C1(C)Oc1ccc(Cl)cc12 (stereo unspecified) | 11.8% | 10µM* | 0.0 | 3.4 | ?
O=S(=O)(c1ccc(NC(=S)NCCC(c2ccccc2)c2ccccc2)cc1)N1CCOCC1 | 18.4µM* | 6.6% | -4.4 | -12.5 | -12.3%
CN(CC(=O)Nc1ccc(Cl)cc1)C(=O)C1CCCC1 | ? | . | . | 4.7 | .
COC(=O)CCCn1c(C)cc(C(=O)CCl)c1C | 13.3% | 8.91µM* | 0.0 | -5.5 | -80.5%
Cc1ccc(OCC(=O)OCC(=O)c2ccccc2)cc1C | 16.1% | -11.5% | . | -26.8 | -13.7%
Cc1ccc(-c2cc(-c3ccc(F)cc3)n[nH]2)c(O)c1 | ? | 5.62µM* | -0.3 | -19.9 | 7.08µM*
S=c1[nH]nc(COc2ccccc2)n1/N=C/C=C/c1ccco1 | 1.8% | -41.6% | -1.4 | -11.9 | -3.5%
O=C1CC(c2ccccc2O)Oc2ccc(O)cc21 (stereo unspecified) | . | 14.0% | -0.2 | . | -6.7%
Cc1ccc(NC(=O)C2CCN(S(=O)(=O)c3ccc(N4CCCC4=O)cc3)CC2)cc1Cl | ? | ? | . | -27.3 | 3.16µM*
O=C(N/N=C/c1ccc([N+](=O)[O-])o1)c1sc2ccccc2c1Cl | ? | 2.51µM* | 1.3 | 3.6 | 3.16µM*
Cc1cccc2cc(CN(CCCO)C(=O)Nc3cccc(Cl)c3)c(=O)[nH]c12 | 13µM* | 19.2% | 1.4 | -5.5 | 6.2%
CCC(CO)Oc1cc(NC(=O)Cc2ccccc2)c2ncn(C(C)C)c2c1 (stereo unspecified) | ? | . | . | -6.6 | .
Cc1nc(C)c(C(=O)OCC(=O)NCCc2ccc(F)cc2)s1 | 4.3% | . | . | 7.3 | .
CCOc1ccccc1NC(=S)NC(=O)CCCOc1ccc(Cl)cc1Cl | -12.3% | 5.01µM* | -1.7 | -16.2 | 22.4µM*
O=c1[nH]c2cc3c(cc2cc1CN(Cc1cccnc1)C(=S)NCc1ccco1)OCO3 | 11.6µM* | 15.0% | 0.8 | -7.4 | -18.4%
CC1(C)Cc2ccccc2C(NNC(=O)c2ccccn2)=N1 | ? | 0.0501µM* | -2.5 | 5.2 | 0.1µM*
CNC(=O)c1[nH]cnc1C(=O)N[C@@H](Cc1ccccc1)C(=O)OC(C)(C)C | -0.2% | 7.94µM* | -0.6 | -8.5 | ?
COc1cccc(-c2nc(NCC3CCCO3)c3ccccc3n2)c1O (stereo unspecified) | ? | 1.7% | -0.5 | -13.9 | -22.5%
